# From PubChem BioAssay
# Target: Focal adhesion kinase 1 (Homo sapiens) (UniProt Q05397)
# Assay: small-molecule microarray binders of FAK, primary screen, biochemical, 635/667 nm fluorescence, BSA, DTT (AID 1130);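 note: composite of spot emission at 667 nm and signal to noise over triplicate slides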
# Conditions: PTK2 binding, 635 nm fluorescence, higher = more signal
# Chain of Focal adhesion kinase 1 (Homo sapiens) (Q05397 whole entry, looked up): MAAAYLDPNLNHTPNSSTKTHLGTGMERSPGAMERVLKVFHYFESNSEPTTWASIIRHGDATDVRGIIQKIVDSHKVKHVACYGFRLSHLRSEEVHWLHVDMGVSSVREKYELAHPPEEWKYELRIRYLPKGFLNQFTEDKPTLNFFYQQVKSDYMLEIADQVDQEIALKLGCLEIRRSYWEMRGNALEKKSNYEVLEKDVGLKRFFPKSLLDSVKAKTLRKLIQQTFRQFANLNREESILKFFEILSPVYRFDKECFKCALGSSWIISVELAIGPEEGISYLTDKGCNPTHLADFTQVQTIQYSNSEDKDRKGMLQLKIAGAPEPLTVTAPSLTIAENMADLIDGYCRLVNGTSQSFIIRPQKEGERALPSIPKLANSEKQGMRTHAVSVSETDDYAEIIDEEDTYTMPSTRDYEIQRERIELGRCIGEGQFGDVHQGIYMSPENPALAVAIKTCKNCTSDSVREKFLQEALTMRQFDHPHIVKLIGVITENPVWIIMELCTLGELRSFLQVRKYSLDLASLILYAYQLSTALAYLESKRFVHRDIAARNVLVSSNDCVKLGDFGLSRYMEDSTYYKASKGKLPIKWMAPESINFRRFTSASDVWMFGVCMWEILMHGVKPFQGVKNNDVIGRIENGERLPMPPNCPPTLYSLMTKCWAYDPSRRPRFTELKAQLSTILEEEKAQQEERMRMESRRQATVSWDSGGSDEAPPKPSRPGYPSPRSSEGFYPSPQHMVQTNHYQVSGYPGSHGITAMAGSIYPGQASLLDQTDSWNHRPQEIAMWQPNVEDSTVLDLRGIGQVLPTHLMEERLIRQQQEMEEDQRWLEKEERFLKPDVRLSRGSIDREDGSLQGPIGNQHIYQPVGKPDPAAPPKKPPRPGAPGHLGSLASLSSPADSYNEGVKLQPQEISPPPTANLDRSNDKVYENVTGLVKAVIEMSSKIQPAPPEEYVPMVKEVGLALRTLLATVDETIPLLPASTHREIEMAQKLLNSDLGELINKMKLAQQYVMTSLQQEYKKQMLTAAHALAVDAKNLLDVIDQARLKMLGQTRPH
row,Compound,composite z-score
1,CC(C)C(=C=CC[C@@H](O)c1ccc(OCCO)cc1)CCO,-0.397
2,CC#CCO[Si](C#CCCCCCC)(C(C)C)C(C)C,-0.103
3,CN(C)CCCC[C@@H]1NC(=O)[C@H]2C[C@@H](C(=O)NCc3ccc(F)cc3)[C@@H](c3ccc(O)cc3)N2C1=O,-0.193
4,CC(C)N1CC=CC23O[C@@H]4C=CCCOC(=O)C4[C@H]2C(=O)N(CCCCCO)[C@@H]3C1=O (stereo partly specified),-0.133
5,COCCOC(=O)N1C(=O)[C@@]2(c3ccccc31)[C@H](C(=O)N1CCCCCCC1)[C@H]1C(=O)O[C@H](c3ccccc3)[C@H](c3ccccc3)N1[C@@H]2c1ccc(O)cc1,1.01
6,C#CCN([C@H](/C=C/C1CC1)[C@@H](O)Cc1ccccc1)[C@@H](Cc1ccccc1)C(=O)OC,-0.113
7,COC(=O)[C@@]1(Cc2ccc(F)cc2)[C@H]2c3cc(C(=O)N(C)C)n(CCn4cc([N+](=O)[O-])nc4C)c3C[C@H]2CN1C(=O)c1ccccc1,1.45
8,CCOC(=O)C[C@H]1[C@H](OC(=O)Cc2ccc3c(c2)OCO3)[C@@H](NC(=O)c2ccccc2)c2cc(OCCCO)ccc2N1C(=O)Cc1ccc(OC)cc1,0.161
9,C[N+](C)(C)CCCC[C@@H]1NC(=O)[C@H]2C[C@@H](C(=O)NCCCCCNC(=O)CS)[C@@H](c3ccc(O)cc3)N2C1=O,0.336
10,CN1C(=O)[C@]2(CCS(=O)(=O)c3ccccc3)N=C(c3ccc(OCCCO)cc3)O[C@@H]2c2ccccc21,1.26
11,O=C1O[C@@H](c2ccccc2)[C@@H](c2ccccc2)N2[C@@H](c3ccc(OCCO)cc3)[C@]3(C(=O)Nc4ccc(C#CCCO)cc43)[C@@H](C(=O)Nc3nc4ccccc4s3)[C@H]12,0.256
